# Laboratory results as given in PubChem BioAssay AID651658 (Broad Institute, 2012).
# In all, about 340,000 compounds went through this assay and about 5,100 (1.5%) were called active.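 Rule for the calls: active = mean Tm shift, scaled 0 neutral to 100 positive control, at about 1.3% or above, every replicate too (limit read from the data); inconclusive = no clear call, values can overlap the other calls; inactive = the rest.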 What follows is part of a selection rich in actives, with near analogues and random picks from the rest.
# Biological target: Fibroblast growth factor 22 (Homo sapiens) (UniProt Q9HCT0)
# Experiment: FGF22 ligand-induced thermal stabilization – biophysical, thermal shift, single point, FGF22 synaptogenesis inhibitor project, primary screen (AID 651658)
# Conditions: recombinant FGF22 thermal shift, SYPRO orange fluorescence; at 9.99 µM; stronger effect = higher value; percent of sucrose octasulfate shift, DMSO zero
# Chain of Fibroblast growth factor 22 (Homo sapiens) (Q9HCT0 whole entry, looked up): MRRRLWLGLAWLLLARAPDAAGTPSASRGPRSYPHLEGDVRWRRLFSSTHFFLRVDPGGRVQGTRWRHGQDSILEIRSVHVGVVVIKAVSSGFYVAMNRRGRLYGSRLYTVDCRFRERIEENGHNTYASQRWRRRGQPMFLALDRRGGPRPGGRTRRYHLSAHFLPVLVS
row,Structure (SMILES),"activity (Tm shift, normalised)"
1,COc1cccc(NC(=O)N2C3CCCC2CC(NC(C)=O)C3)c1 (stereo not drawn),0.301% (inactive)
2,COc1cc(/C=C(\C#N)c2nc3ccccc3[nH]2)ccc1O,2.24% (active)
3,COc1ccc2c3c([nH]c2c1)[C@H](CO)N(Cc1ccccc1Cl)CC31CN(C(=O)C2CC2)C1,0.006% (inactive)
4,CCCc1cn(CC[C@@H]2CC[C@@H](NC(=O)CCN3CCCCC3)[C@H](CO)O2)nn1,0.083% (inactive)
5,CNS(=O)(=O)c1ccc(NC(=O)Nc2ccc3c(c2)OCO3)cc1,-0.016% (inactive)
6,CCC(=O)N1C[C@@H](C)[C@H](OC)CN(C)C(=O)c2ccc(NC(=O)c3ccc(F)cc3)cc2OC[C@@H]1C,-0.101% (inactive)
7,COc1cccc(S(=O)(=O)N2[C@@H]3CNC[C@H]2C3c2ccc(-c3cccc(C(=O)N(C)C)c3)cc2)c1 (stereo partly drawn),0.014% (inactive)
8,COCC(=O)N1CCCCN2[C@H](CO)[C@H](c3ccc(C#Cc4ccc(OC)cc4)cc3)[C@H]2C1,0.2% (inactive)
9,CCCC#Cc1cnc2c(c1)C(=O)N([C@@H](C)CO)C[C@@H](C)[C@@H](CN(C)Cc1ccccc1F)O2,-0.354% (inactive)
10,CCc1noc(C)c1C(=O)OCC(=O)c1ccc(NC(=O)CC(C)C)cc1,-0.332% (inactive)
11,O=C(C1CCCCC1)N1CC2(C1)[C@H](c1ccccc1)[C@@H](CO)N2CCC(F)(F)F,-0.014% (inactive)
12,O=C(COC(=O)CCc1c[nH]c2ccccc12)Nc1cccc(Cl)c1,0.175% (inactive)
13,C[C@H](CO)N1C[C@H](C)[C@H](CN(C)CC2CCCC2)Oc2ncc(-c3ccc(F)cc3)cc2C1=O,-0.41% (inactive)
14,C=CCN1C2CCCC1CC(NC(=S)Nc1cccc(OC)c1)C2 (stereo not drawn),43.2% (active)
15,COc1ccccc1C#Cc1cnc2c(c1)C(=O)N([C@@H](C)CO)C[C@@H](C)[C@@H](CN(C)C(=O)CN(C)C)O2,-0.154% (inactive)
16,CC(C)NC(=O)Nc1ccc2c(c1)C(=O)N([C@H](C)CO)C[C@@H](C)[C@@H](CN(C)S(=O)(=O)c1ccc(Cl)cc1)OCCCC[C@H](C)O2,-0.402% (inactive)
17,CC1CN(C(=O)COC(=O)c2cccc(NS(=O)(=O)c3ccccc3)c2)CC(C)O1 (stereo not drawn),43% (active)
18,O=C1OCC2=C1C(c1ccccc1)CC(=O)N2c1cccc(F)c1 (stereo not drawn),43.2% (active)
19,Cc1noc(C)c1NC(=O)N(C)C[C@H]1OCCCC[C@H](C)Oc2ccc(NC(=O)Cc3ccccc3)cc2C(=O)N([C@H](C)CO)C[C@@H]1C,1.07% (inactive)
20,O=C(C[C@@H]1CC[C@@H]2[C@H](COC[C@H](O)CN2S(=O)(=O)c2ccc(Oc3ccccc3)cc2)O1)NCCN1CCCCC1,0.107% (inactive)
21,O=C(c1ccc2ccccc2n1)N1CCN(c2ccccc2Cl)CC1,43.4% (active)
22,C/C=C/c1ccc([C@@H]2[C@H](CO)N(S(=O)(=O)Cc3ccccc3)C23CN(C(=O)C2CCOCC2)C3)cc1,-0.098% (inactive)
23,Cc1cccc(C)c1OCC(=O)NC(Cc1c[nH]c2ccccc12)C(=O)O (stereo not drawn),-0.152% (inactive)
